Several values for one entry are separate records, joined by “and”; a condition that tells them apart may be missing. Equal values may be shown once. In all, about 5,500 compounds went through this assay and about 2,000 (36%) were called active. Another 18% or so got no clear call; they are omitted. Rule as the data show it: active = normalized growth mostly below about 0.91 (no sharp cut-off); inconclusive = no clear call, values can overlap the other calls; inactive = mostly above about 0.92. This is one part of the list.
Test: chemical genetic growth profiling, strain panel (AID 1159580);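 also: tested at 20 µM; growth read once vehicle control cultures reached saturation at 30 °C; 1 = growth at the plate median or of vehicle wells; lower values mean less growth of the strain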
Details: S. cerevisiae deletion strains, growth OD

Measured: normalized growth

Nc1nc2ncc(CNc3ccc(C(=O)N[C@@H](CCC(=O)O)C(=O)O)cc3)nc2c(=O)[nH]1
inactive: locus YAL021C, strain ccr4, active compounds read low 0.993 | locus YAL026C, strain drs2, active compounds read low 1.01 | locus YAL030W, strain snc1, active compounds read low 0.998 | locus YBL061C, strain skt5, active compounds read low 1 | locus YBR009C, strain hhf1, active compounds read low 1.01 | locus YBR021W, strain FUR4, active compounds read low 1.04 | locus YBR023C, strain chs3, active compounds read low 0.995 | locus YBR171W, strain sec66, active compounds read low 0.996 | locus YBR229C, strain ROT2, active compounds read low 0.992 | locus YBR231C, strain swc5, active compounds read low 0.996 | locus YBR279W, strain paf1, active compounds read low 0.996 | locus YCL011C, strain gbp2, active compounds read low 1 | locus YCL016C, strain dcc1, active compounds read low 0.998 | locus YCL029C, strain bik1, active compounds read low 0.976 | locus YCL061C, strain MRC1, active compounds read low 0.998 | locus YCL069W, strain vba3, active compounds read low 1 | locus YCR088W, strain abp1, active compounds read low 1 | locus YDL005C, strain med2, active compounds read low 1 | locus YDL035C, strain GPR1, active compounds read low 0.995 | locus YDL040C, strain nat1, active compounds read low 0.995 | locus YDL074C, strain BRE1, active compounds read low 0.993 | locus YDL101C, strain DUN1, active compounds read low 0.996 | locus YDL185W, strain tfp1, active compounds read low 0.956 | locus YDL192W, strain arf1, active compounds read low 0.976 | locus YDR001C, strain nth1, active compounds read low 0.997 | locus YDR069C, strain doa4, active compounds read low 0.999 | locus YDR101C, strain arx1, active compounds read low 0.982 | locus YDR137W, strain rgp1, active compounds read low 1.03 | locus YDR159W, strain sac3, active compounds read low 1.01 | locus YDR162C, strain NBP2, active compounds read low 1.02 | locus YDR195W, strain ref2 0.993 | locus YDR297W, strain sur2, active compounds read low 0.997 | locus YDR318W, strain mcm21, active compounds read low 0.99 | locus YDR334W, strain swr1, active compounds read low 1 | locus YDR335W, strain msn5, active compounds read low 0.997 | locus YDR388W, active compounds read low 0.976 | locus YDR392W, strain spt3, active compounds read low 0.941 | locus YDR502C, strain sam2, active compounds read low 0.986 | locus YEL003W, strain gim4, active compounds read low 1.01 | locus YEL037C, strain rad23, active compounds read low 1 | locus YEL061C, strain CIN8 (second series), active compounds read low 1 | locus YEL061C, strain CIN8, active compounds read low 0.988 | locus YER015W, strain faa2, active compounds read low 1 | locus YER016W, strain bim1, active compounds read low 1.01 | locus YER110C, active compounds read low 0.952 | locus YER111C, strain swi4, active compounds read low 0.985 | locus YER155C, strain BEM2 (second series), active compounds read low 1.01 | locus YER155C, strain BEM2, active compounds read low 0.986 | locus YER167W, strain BCK2, active compounds read low 0.99 | locus YFR010W, strain ubp6, active compounds read low 1.01 | locus YGL078C, strain dbp3, active compounds read low 0.998 | locus YGL086W, strain mad1, active compounds read low 0.968 | locus YGL167C, strain pmr1, active compounds read low 1 | locus YGL173C, strain kem1, active compounds read low 0.996 | locus YGL227W, strain vid30, active compounds read low 0.993 | locus YGL240W, strain doc1, active compounds read low 1.02 | locus YGL248W, strain PDE1, active compounds read low 1.01 | locus YGL253W, strain hxk2, active compounds read low 0.993 | locus YGR078C, strain PAC10, active compounds read low 1.03 | locus YGR135W, strain pre9, active compounds read low 1 | locus YGR252W, strain gcn5, active compounds read low 1.21 | locus YHR013C, strain ard1, active compounds read low 1 | locus YHR027C, strain rpn1, active compounds read low 1 | locus YHR030C, strain SLT2, active compounds read low 0.971 and 1.02 | locus YHR079C, strain IRE1 (second series), active compounds read low 0.972 | locus YHR079C, strain IRE1, active compounds read low 1.03 | locus YHR094C, strain hxt1, active compounds read low 0.989 | locus YHR129C, strain ARP1, active compounds read low 0.99 | locus YHR142W, strain chs7, active compounds read low 0.989 | locus YHR200W, strain rpn10, active compounds read low 0.985 | locus YIL066C, strain RNR3, active compounds read low 1 | locus YIL073C, strain SPO22, active compounds read low 0.922 | locus YIL125W, strain kgd1, active compounds read low 0.94 | locus YIR030C, strain dcg1, active compounds read low 0.985 | locus YJL092W, strain hpr5, active compounds read low 0.995 | locus YJL095W, strain BCK1 (second series), active compounds read low 0.992 | locus YJL095W, strain BCK1, active compounds read low 1.05 and 1.02 | locus YJL115W, strain asf1, active compounds read low 1 | locus YJL129C, strain trk1, active compounds read low 0.993 | locus YJL134W, strain LCB3, active compounds read low 0.979 | locus YJL154C, strain vps35, active compounds read low 1 | locus YJL164C, strain tpk1, active compounds read low 0.994 | locus YJL166W, strain qcr8, active compounds read low 0.995 | locus YJL168C, strain set2, active compounds read low 1.01 | locus YJL187C, strain SWE1 (second series), active compounds read low 1.01 | locus YJL187C, strain SWE1, active compounds read low 0.999 | locus YJR043C, strain POL32, active compounds read low 1.01 | locus YJR066W, strain TOR1, active compounds read low 0.959 | locus YKL009W, strain mrt4, active compounds read low 0.954 | locus YKL068W, active compounds read low 0.98 | locus YKL085W, strain MDH1 (second series), active compounds read low 0.981 | locus YKL085W, strain MDH1, active compounds read low 0.981 | locus YKL160W, strain elf1, active compounds read low 0.987 | locus YKL190W, strain CNB1, active compounds read low 0.985 | locus YKR001C, strain vps1, active compounds read low 0.975 | locus YKR026C, strain gcn3, active compounds read low 1 | locus YKR091W, strain srl3, active compounds read low 1 | locus YLL001W, strain dnm1, active compounds read low 0.967 | locus YLL026W, active compounds read low 0.997 | locus YLL041C, strain sdh2, active compounds read low 0.998 | locus YLR027C, strain aat2, active compounds read low 1 | locus YLR039C, strain RIC1, active compounds read low 0.987 | locus YLR058C, strain SHM2, active compounds read low 0.991 | locus YLR102C, strain apc9, active compounds read low 0.957 | locus YLR113W, strain HOG1, active compounds read low 1.02 | locus YLR221C, strain rsa3, active compounds read low 0.995 | locus YLR258W, strain gsy2, active compounds read low 0.998 | locus YLR262C, strain YPT6 (second series), active compounds read low 0.998 | locus YLR262C, strain YPT6, active compounds read low 1 | locus YLR268W, strain sec22, active compounds read low 0.963 | locus YLR320W, strain mms22, active compounds read low 0.992 | locus YLR330W, strain CHS5, active compounds read low 0.979 | locus YLR342W, strain FKS1 (second series), active compounds read low 1.01 | locus YLR342W, strain FKS1, active compounds read low 0.995 | locus YLR357W, strain rsc2, active compounds read low 1.01 | locus YLR370C, strain arc18, active compounds read low 0.994 | locus YLR371W, strain rom2, active compounds read low 0.98 | locus YLR384C, strain iki3, active compounds read low 1.01 | locus YLR418C, strain cdc73, active compounds read low 1.04 | locus YML016C, strain PPZ1, active compounds read low 0.989 | locus YML032C, strain rad52, active compounds read low 0.985 | locus YML120C, strain ndi1, active compounds read low 0.995 | locus YML124C, strain tub3, active compounds read low 0.991 | locus YMR058W, strain fet3, active compounds read low 1 | locus YMR078C, strain ctf18, active compounds read low 0.982 | locus YMR125W, strain sto1, active compounds read low 0.993 | locus YMR129W, active compounds read low 1 | locus YMR205C, strain PFK2, active compounds read low 0.992 | locus YMR223W, strain ubp8, active compounds read low 0.998 | locus YMR231W, strain pep5, active compounds read low 1 | locus YMR263W, strain SAP30, active compounds read low 0.995 | locus YMR307W, strain GAS1, active compounds read low 1.19 | locus YNL067W, strain RPL9B, active compounds read low 1.02 | locus YNL071W, strain lat1, active compounds read low 1 | locus YNL153C, strain GIM3, active compounds read low 1.03 | locus YNL183C, strain NPR1, active compounds read low 0.947 | locus YNL209W, strain ssb2, active compounds read low 0.998 | locus YNL233W, strain BNI4, active compounds read low 1.03 | locus YNL248C, strain rpa49, active compounds read low 0.994 | locus YNL250W, strain rad50, active compounds read low 0.981 | locus YNL271C, strain bni1, active compounds read low 0.997 | locus YNL298W, strain CLA4, active compounds read low 0.989 | locus YNL307C, strain MCK1, active compounds read low 0.98 | locus YNL322C, strain KRE1 (second series), active compounds read low 0.998 | locus YNL322C, strain KRE1, active compounds read low 0.987 | locus YNR049C, strain mso1, active compounds read low 0.999 | locus YNR052C, strain pop2, active compounds read low 0.994 | locus YOL012C, strain htz1 0.994 | locus YOL147C, strain pex11, active compounds read low 0.985 | locus YOR001W, strain rrp6, active compounds read low 0.984 | locus YOR061W, strain CKA2, active compounds read low 0.99 | locus YOR069W, strain VPS5, active compounds read low 0.981 | locus YOR070C, strain gyp1, active compounds read low 0.996 | locus YOR080W, strain dia2, active compounds read low 1 | locus YOR083W, strain WHI5, active compounds read low 0.985 | locus YOR106W, strain vam3, active compounds read low 1.02 | locus YOR136W, strain idh2, active compounds read low 0.987 | locus YOR144C, strain elg1, active compounds read low 0.987 | locus YOR184W, strain ser1, active compounds read low 0.963 | locus YOR231W, strain MKK1, active compounds read low 1.03 | locus YOR265W, strain rbl2, active compounds read low 1.01 | locus YOR270C, strain vph1, active compounds read low 0.99 | locus YOR290C, strain snf2, active compounds read low 1.02 | locus YOR316C, strain cot1, active compounds read low 0.988 | locus YPL051W, strain arl3, active compounds read low 0.997 | locus YPL078C, strain atp4, active compounds read low 0.996 | locus YPL106C, strain sse1, active compounds read low 0.963 | locus YPL240C, strain hsp82, active compounds read low 0.985 | locus YPL256C, strain CLN2, active compounds read low 1.02 | locus YPR119W, strain clb2, active compounds read low 0.976 | locus YPR141C, strain kar3, active compounds read low 0.979 | locus YPR163C, strain tif3, active compounds read low 0.993 | locus YPR167C, strain met16, active compounds read low 0.97 | strain wtn01, active compounds read low 0.971
